Pf Dd2 inh: qHTS Primary assay for Inhibitors of Plasmodium falciparum Dd2 growth in vitro | P. falciparum Dd2 growth, SYBR Green, 72 h | Potency, µM (doses to about 28.9 µM), usual class: inhibitors | hit rate 4.3% among 120,000 | AID 1347417, 2020; active = well fitted inhibition curve with a large enough effect; note: nearly all actives have a fitted effect of over 65% in size
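Readout: SYBR Green fluorescence, 485 nm excitation, 535 nm emission, after ~16 h lysis at 37C. Before that, Dd2-infected red cells (2.5% hematocrit) grew 72 h with compound, 29 uM top final concentration.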
Each line names hits and unclear results; the compound was inactive in the other large screens. This excerpt belongs to a sample that is enriched for hits.

COc1ccc(-c2nc3cc(C)ccc3cc2CN2CCC[C@@H]2C(N)=O)cc1OC	none
Cc1cc(Cl)ccc1-c1cccc(C=O)c1	none
COc1ccccc1NC(=O)N1CCc2cc(OC)c(OC)cc2C1CNC(=O)CC(C)C (configuration not stated)	none
Cc1noc(-c2cn(C3CCN(C(=O)c4ccc(C)c(C)c4)CC3)nn2)n1	none
O=C(c1cnco1)N(CC1CCN(Cc2ccccc2F)CC1)CC1CCCO1 (configuration not stated)	none
O=C1CO[C@H]2CCN(Cc3ccccc3)CC[C@@H]2N1CCc1cccnc1	none
COc1ccc(C(=O)N2CCC(N3CCNC3=O)CC2)cc1	none
Brc1ccc(Nc2c3c(nc4nncn24)CCC3)cc1	Pf Dd2 inh 4µM
Cc1ccc(Cl)cc1N1CCN(c2nc3ccc(C(=O)c4ccccc4)cc3n3cnnc23)CC1	none
Cc1nc(N2CCCC2)c2c(C(=O)Nc3cccc(Cl)c3)c(C)oc2n1	none
CCOC(=O)C1=C(C)N=C2SCCC(=O)N2C1c1ccc(OCc2ccccc2)cc1 (configuration not stated)	none
C[C@@]1(O)CCN(C(=O)c2cccc(-c3cccc(F)c3)c2)C[C@@H]1O	none
COC(=O)c1ccc2nc(C[C@@H]3C[C@@H](C(C)C)[C@H](CNS(=O)(=O)c4ccccc4)C=C3C)[nH]c2c1	Pf Dd2 inh 10µM
CS(=O)(=O)Nc1ccc(C2(C(=O)NCc3cccc(F)c3)CCCCC2)cc1	none
CCOC(=O)c1c(S(=O)(=O)N2CCCC(C(=O)Nc3ncccc3C)C2)c(C)n(C)c1C (configuration not stated)	none
O=C(Cn1nc2c(cc1=O)CCCC2)NCCc1nc2ccccc2[nH]1	none
O=C(Cc1cccc(F)c1)N1CCC(n2cc(-c3nc(C4CC4)no3)nn2)CC1	none
COC[C@H]1CCCN1Cc1nc(C2(O)CCN(C3CCCC3)CC2)cs1	none
COc1ccc(CNCCN2CCCC2)cc1	none
COc1cccc(-c2cc(C3CCN(S(=O)(=O)c4ccc(F)cc4F)CC3)[nH]n2)c1	Pf Dd2 inh 7.08µM
Cc1nn(-c2ccc(C(F)(F)F)cc2)c(C)c1[C@@H]1C=C[C@@H](NC(=O)NC(C)C)C1	none
NC(Cc1ccccc1)C(=O)N1CCC2(CC1)CN(C(=O)c1ccc(Cl)cc1)CCO2 (configuration not stated)	Pf Dd2 inh 0.63µM
O=c1c2oc3ccccc3c2n(Cc2ccccc2F)c(=O)n1Cc1ccc2c(c1)OCO2	none
O=C(NCc1ccco1)N1CCc2nc3cc(-c4ccccc4Cl)[nH]n3c(=O)c2C1	none
CC(C)CC(=O)N1C[C@@H](Oc2ccccc2)C[C@H]1C(=O)N1CCCC1	none
O=C(c1nc(-c2ccc(Cl)nc2)c2cnccn12)N1CCCC1	none
CCCOc1nccnc1NC1CCN(C(=O)NCC)CC1	none
O=C(Cn1cccc1-c1nc(-c2ccc(F)cc2)no1)Nc1ccccc1F	none
Cc1ccccc1CSc1nc2c(sc3ccccc32)c(=O)n1CCCC(=O)NCCCOC(C)C	Pf Dd2 inh 11µM
COc1cc(NC(=O)c2ccc3c(Cl)c4c(nc3c2)CCC4)cc(OC)c1OC	none
NC(=O)c1cc[nH]c1C1CCCN(C(=O)COc2ccc(Cl)cc2)C1 (configuration not stated)	none
COCCNC(=O)[C@@H]1C[C@H](Oc2cccnc2)CN1C(=O)c1ocnc1C	none
COCc1nc(CCNC(=O)C2CCN(S(=O)(=O)N3CCC(C)CC3)CC2)no1	none
CCn1c(C2CCN(C(=O)CCn3nnnc3C)CC2)nn(C)c1=O	none
COc1ccc(N2CC(C(=O)N3CCC(C(=O)NCC(F)F)C3)NC2=O)cc1 (configuration not stated)	none
O=C(O)C1c2ccccc2C(=O)N(Cc2ccccc2)C12CCCC2 (configuration not stated)	none
COc1ccc(Cn2c(=O)c3oc4ccccc4c3n(Cc3cccc(F)c3)c2=O)cc1	none
CC/C=C\CCc1c(-c2ccccc2)ncn1CCN1CCN(C)CC1	Pf Dd2 inh 4.47µM
COc1ccc(CC(=O)Nc2ccc([C@@H](O)[C@H]3COCC(=O)N3Cc3ccccc3OC)cc2)cc1	none
Cc1cc(C(=O)N[C@@H]2CN(Cc3ccccc3)C[C@H]2CN(C)C)nn1C	none
CCC(=O)N1CCCCC1c1noc(COCCOC)n1 (configuration not stated)	none
CCc1ncc(-c2ccccc2)[nH]1	none
O=[S+]([O-])(Nc1cccnc1)c1ccc2c(c1)OCCN(Cc1ccncc1F)C2	none
CCN1CCN(C2(C(=O)N3CCC(OC)CC3)Cc3ccccc3C2)CC1	none
CNCCN1C(=O)CC[C@H]2CN(C(=O)CCN3CCCCO3)CC[C@H]21	none
Cc1ccsc1CN1CCc2c(sc3ncnc(N(C)C)c23)C1	Pf Dd2 inh 5.01µM
COc1cccc(-c2cn3c(n2)sc2cc(C(=O)NCCC4=CCCCC4)ccc23)c1	none
COc1ccc(-n2nc(C3CCCN(C(=O)c4cccc(Cl)c4)C3)[nH]c2=O)cc1 (configuration not stated)	none
CC(C)(C)c1ccc(CN(Cc2ccco2)c2cnc(S(C)(=O)=O)nc2C(=O)Nc2ccc(F)cc2)cc1	Pf Dd2 inh 7.9µM
O=C(O)c1ccc(-c2ncc3cnc(C4=CCOCC4)cn23)cc1	none
COc1ccc2[nH]cc(CCNC(=O)C3(Cc4ccccc4)CCCCC(=O)N3)c2c1 (configuration not stated)	Pf Dd2 inh 2µM
CCC(=O)N1CCc2cc(Br)cc(S(=O)(=O)N3CCN(c4cc(C)ccc4C)CC3)c21	none
CC(C)(C)OC(=O)N1CCC(c2c(C(=O)NCCCN3CCc4ccccc4C3)cnn2-c2ccccc2)CC1	Pf Dd2 inh 8.9µM
N#Cc1cccc(C(=O)N2CCCN(S(=O)(=O)c3ccccc3)CCC(=O)NCC2)c1	none
COc1ccc(OCC(O)CN2CCC(O)CC2)c(CN(C)Cc2csc(C)n2)c1 (configuration not stated)	none
CC(=O)N1CCC2(CC1)CN(C(=O)c1ccc(Cl)cc1)CCO2	none
CCOc1cccc(CNC(=O)c2c(C)sc3ccn(CC)c(=O)c23)c1	none
CCOc1ccc(-n2c(SCC(=O)Nc3ccc4c(c3)OCCO4)nc3c([nH]c4ccccc43)c2=O)cc1	none
COC(=O)c1ccc(NC(=O)CSc2ccc(-c3sc(-c4ccccc4)nc3C)nn2)cc1	Pf Dd2 inh 13µM
CCOc1ccc(C(=O)c2cn(Cc3cccc(OC)c3)c3cc4c(cc3c2=O)OCO4)cc1	none
O=C1NC(C(=O)NCc2cccnc2)Cn2cccc21 (configuration not stated)	none
COc1ccccc1N1CCN(c2ncnc3c2cnn3-c2cc(Cl)ccc2C)CC1	Pf Dd2 inh 8.91µM
CCc1ccc(C(=O)N2CCC(c3n[nH]c(=O)n3Cc3ccc(F)cc3)CC2)cc1	none
CC(C)CN1CCNC(=O)C1CC(=O)O (configuration not stated)	none
O=C(NC1CCCCC1)c1ccc2c(c1)sc1nc(-c3ccc(F)cc3)cn12	none
O=C(Nc1ccc2c(N3CCCC3)ncnc2c1)c1ccccc1Br	Pf Dd2 inh 13µM
O=C(Nc1cccc(Cl)c1)c1cnc2c(c1)N(Cc1ccccc1)CCC2	none
Cc1nc(C)c(C(=O)N2CCC(N3C(=O)C4(CCCCC4)C3c3ccccc3)CC2)s1 (configuration not stated)	Pf Dd2 inh 13µM
